Bioassay records from PubChem.
Mac1 fbg inh = inhibitors of human CD11b/CD18 binding to fibrinogen. P05107+P11215. K562 CD11b/CD18 adhesion to fibrinogen, ATPlite luminescence; Mn2+ added to activate the integrin. inhibition, % at 10 µM. 93,000 tested, 0.54% active. AID 1497;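 active = primary inhibition of 50% or more at 10 µM, then 40% or more on retest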
Mac1 fbg enh = enhancers of human CD11b/CD18 binding to fibrinogen; P05107+P11215; K562 CD11b/CD18 adhesion to fibrinogen, ATPlite luminescence; activation, % at 10 µM; 93,000 tested, 0.07% active;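 active = 10 µM primary screen giving 50% or more activity, confirmed by 40% or more on retest at that dose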
CYP2C19 inh = blocks human cytochrome P450 2C19; P33261; CYP2C19 Supersomes, luciferin-H EGE luminescence, 30 min; inhibition, % at 5 µM; 96,000 tested, 21% active;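 active = CYP2C19 inhibition above a set limit at 5 µM in the primary screen, cut at about 50% in these data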
CYP2C19 act = cytochrome P450 2C19 (human) activation; 96,000 tested, under 10 active; activation factor at 5 µM; P33261; recombinant CYP2C19, luciferin-H EGE luminescence; active compounds read high; 0 = fully inhibited enzyme, 1 = untreated enzyme; AID 1025;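 active = activation factor of at least 2 at 5 µM in the primary screen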
CYP2C9 activ = activators of human CYP2C9; AID 1024; recombinant CYP2C9, luciferin-H conversion, luminescence; active compounds read high; factor 1 = untreated enzyme, 0 = blocked; 96,000 tested, 1.4% active; P11712; activation factor at 5 µM;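 active = activation factor of 2 or more for CYP2C9 at a 5 µM dose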
Target sequence (P11712 whole entry, looked up): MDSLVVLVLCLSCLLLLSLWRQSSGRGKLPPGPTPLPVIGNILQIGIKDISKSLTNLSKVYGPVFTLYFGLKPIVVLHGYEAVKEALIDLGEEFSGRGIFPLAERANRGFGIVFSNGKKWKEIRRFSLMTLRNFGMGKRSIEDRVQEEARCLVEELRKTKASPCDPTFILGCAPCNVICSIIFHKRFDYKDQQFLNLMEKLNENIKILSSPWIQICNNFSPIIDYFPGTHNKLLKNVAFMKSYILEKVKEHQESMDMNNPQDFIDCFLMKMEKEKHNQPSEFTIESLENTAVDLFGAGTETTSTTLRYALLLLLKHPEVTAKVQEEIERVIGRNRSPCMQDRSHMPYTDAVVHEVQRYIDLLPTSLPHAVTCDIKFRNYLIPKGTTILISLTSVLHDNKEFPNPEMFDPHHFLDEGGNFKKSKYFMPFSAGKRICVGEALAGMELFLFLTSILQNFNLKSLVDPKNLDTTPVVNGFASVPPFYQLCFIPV
CYP2C9 inhib = inhibitors of human CYP2C9; P11712; CYP2C9 Supersomes, luciferin-H conversion, luminescence; inhibition, % at 5 µM; 96,000 tested, 20% active;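 active = blocking of liver enzyme CYP2C9 beyond about 50% at 5 µM, limit read from the data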
Of the large screens only hits and unclear results are named; the others gave an inactive call. Sampled rows, rich in hits. Any-hit rate of the full collection: about 28%.

COc1ccc(C(=O)NC(=O)COC(=O)C2COc3ccccc3O2)cc1 (stereo not drawn)	none
CC(C)CCNC(=O)C(c1ccco1)N(Cc1ccc(F)cc1)C(=O)c1snc(C(N)=O)c1N (stereo not drawn)	CYP2C19 inh 67
COC(=O)c1cc(NC(=O)CN(c2ccc3c(c2)OCO3)S(C)(=O)=O)ccc1Cl	CYP2C19 inh 93.2, CYP2C9 inhib 92.6
CC(=O)N1CCc2cc(Br)cc(S(=O)(=O)NCCN3CCCCC3C)c21 (stereo not drawn)	none
Cc1nc(-c2ccccc2)sc1C(=O)CSc1ccccc1	CYP2C9 inhib 79.6
Cc1cc2c(cc1C)CSC(c1c(O)ccc3ccccc13)SC2	CYP2C19 inh 80.8, CYP2C9 inhib 98.8
Cc1cccc(NC(=O)CC2CCC2)c1	none (no result: Mac1 fbg inh, Mac1 fbg enh)
Cc1ccc(S(=O)(=O)N(CCC#N)CCN2CCCC2)cc1	none
CC(C)(C)OC(=O)NCCCCCc1nnc(SCC(=O)Nc2cccc(Cl)c2)o1	CYP2C19 inh 93.0, CYP2C9 inhib 89.8
CC(=O)N1c2ccccc2C(=O)OC1c1cccnc1 (stereo not drawn)	none
Cn1c(=O)oc2cc(S(=O)(=O)N3CCOCC3)ccc21	none
OC(CN1CCN(c2ccccc2)CC1)c1c[nH]c2ccccc12 (stereo not drawn)	CYP2C19 inh 57
Cc1cccc(NC(=O)Cn2c(=O)n(CCC(=O)NC3CCCC3)c(=O)c3ccccc32)c1	none
COc1ccc(COC(=O)NNC(=O)c2ccccc2Cl)cc1	CYP2C19 inh 72
CC1(C)Cc2c(c(N3CCOCC3)nc3sc(C#N)c(N)c23)CS1	none
O=C(c1cn(-c2ccccc2)nc1-c1cccs1)N1CCN(c2ccc(F)cc2)CC1	CYP2C19 inh 83.9, CYP2C9 inhib 73.9
CCOC(=O)Cc1cc(=O)n2[nH]c(C)c(-c3ccc(Cl)cc3)c2n1	CYP2C9 inhib 50.2
CCS(=O)(=O)N1Cc2ccccc2CC1C(=O)OCC(=O)Nc1ccc(C)cc1 (stereo not drawn)	CYP2C19 inh 75.0 (no result: Mac1 fbg inh, Mac1 fbg enh)
Cc1cc(NC(=O)c2ccc3c(c2)C(=O)N(C2CCCCC2)C3=O)no1	none
OCc1nc2ccccc2n1CCCOc1ccccc1	CYP2C19 inh 52.8
Cc1occc1C(=O)NNC(=S)Nc1ccccc1C(F)(F)F	none (no result: CYP2C19 inh, CYP2C19 act, CYP2C9 activ, CYP2C9 inhib)
COc1cccc(C2CC(C(F)(F)F)n3ncc(C(=O)NCc4ccco4)c3N2)c1 (stereo not drawn)	CYP2C19 inh 67, CYP2C9 inhib 83
Cc1cc(C)nc(SC(C(=O)O)c2ccccc2)n1 (stereo not drawn)	none (no result: CYP2C19 inh, CYP2C19 act, CYP2C9 activ, CYP2C9 inhib)
COc1ccc(OCCOC(=O)c2cccs2)cc1	CYP2C19 inh 84, CYP2C9 inhib 73
CCN=C1SC(CC(=O)Nc2sc3c(c2C#N)CCCC3)C(=O)N1CC (stereo not drawn)	CYP2C9 inhib 53
COC(=O)C1CCN(C(=O)Cc2ccc(C)cc2)CC1	none
Cc1cc(C(F)F)n2ncc(C(=O)NCc3ccccc3)c2n1	CYP2C19 inh 60
COc1ccc(Cl)cc1CSc1n[nH]c(C)n1	CYP2C19 inh 88
Cc1cc(C(=O)CN2C(=O)c3ccccc3S2(=O)=O)c(C)n1-c1ccccc1	CYP2C19 inh 78.8, CYP2C9 inhib 66.3
COc1ccc(C/C(C)=N/NC(=S)Nc2ccc(C)c(C)c2)cc1	none (no result: CYP2C19 inh, CYP2C19 act, CYP2C9 activ, CYP2C9 inhib)
O=C(COc1ccc(Cl)cc1)N(Cc1ccccc1)c1ccccn1	CYP2C19 inh 98, CYP2C9 inhib 55 (no result: Mac1 fbg inh, Mac1 fbg enh)
CCCCOc1ccc(OCCCC)c2c1NC1(N2)C(=O)N(C(C)=O)c2ccccc21	CYP2C19 inh 53.4
Cc1[nH]n(-c2ccccc2)c(=O)c1/C=N/O	none (no result: Mac1 fbg inh, Mac1 fbg enh)
O=C(CSc1nnc2ccccn12)N1CCc2ccccc2C1	none
Cc1ccccc1-c1noc(-c2ccccc2C(=O)N2CCCC2)n1	CYP2C19 inh 63, CYP2C9 inhib 84
O=C(COc1nc2ccccc2nc1N1CCOCC1)N1CCc2ccccc21	none
O=C(CCCC(=O)OCC(=O)NC1CCCC1)Nc1ccccn1	none
Cc1nc([N+](=O)[O-])c(Sc2nc3ccc([N+](=O)[O-])cc3[nH]2)n1Cc1ccccc1	none (no result: CYP2C19 inh, CYP2C19 act, CYP2C9 activ, CYP2C9 inhib)
CC(C)OCCCn1c(=N)c(C(N)=S)cc2c(=O)n3ccccc3nc21	CYP2C19 inh 79
CN=C(Nc1ccccc1)SC1CC(=O)N(c2ccc(C(=O)OC)cc2)C1=O (stereo not drawn)	CYP2C9 inhib 68
CC(C)COC(=O)/C(C#N)=C/c1c[nH]c2ccccc12	none (no result: CYP2C19 inh, CYP2C19 act, CYP2C9 activ, CYP2C9 inhib)
O=C(O)c1ccc2cccc(Cl)c2c1O	none
O=C(COC(=O)COc1ccccc1[N+](=O)[O-])Nc1ccc(S(=O)(=O)N2CCCCC2)cc1	Mac1 fbg inh 50.2
CCOc1ccccc1NC(=O)C(Sc1ccccc1)c1ccccc1 (stereo not drawn)	none
C#CC[N+]1(CC#Cc2ccc(C)cc2)CCCCC1	none (no result: CYP2C19 inh, CYP2C19 act, CYP2C9 activ, CYP2C9 inhib)
Cc1cc2c(cc1C)CSC(c1ccc3ccccc3c1O)SC2	CYP2C19 inh 52.6, CYP2C9 inhib 91.6
Cn1cc(S(=O)(=O)NCc2ccco2)c(=O)n(C)c1=O	none
CCOC(=O)c1ccc(-n2cncn2)nc1	none
CC(=O)NCCOc1nc(N(C)C)nc(N(C)C)n1	none
Cn1cccc1CNC(=O)Nc1ccccc1	CYP2C19 inh 75.3
CCCC1CCc2c(sc(N)c2C(N)=O)C1 (stereo not drawn)	CYP2C19 inh 67.5, CYP2C9 inhib 68.8
Cc1sc(NC(=O)c2ccco2)c(C(c2cccnc2)N2CCN(c3ccc(F)cc3)CC2)c1C (stereo not drawn)	CYP2C19 inh 95, CYP2C9 inhib 99
CCCOc1ccc(C(C)=O)cc1CSc1nc(O)cc(=O)[nH]1	CYP2C9 inhib 75
CNC(=O)COc1ncnc2sc(C)c(C)c12	none
CCCCC(=O)Nc1ccc2oc(-c3ccncc3)nc2c1	CYP2C19 inh 58, CYP2C9 inhib 63
Cc1nc(SCC(=O)NCc2ccccc2)c2oc3ccccc3c2n1	CYP2C9 inhib 78.8
N#Cc1c(-c2ccc(Cl)cc2Cl)nc2n(c1=O)CCS2	CYP2C19 inh 93, CYP2C9 inhib 62
